From PubChem BioAssay (EPA / NIEHS) come the findings set out here.

One may read the AC50 as the concentration giving half of the maximal activity seen.

Read-out in test [1]: Transforming growth factor beta 1 (TGFb1), TGFB1 (gene 7040)
In words: BSK_KF3CT_TGFb1: BioMAP Diversity Plus: KF3CT Assay for Transforming growth factor beta 1 (TGFb1) Biomarker Activity (AID 2283072). Conditions: primary human keratinocytes with fibroblasts; actives raise or lower the signal. Summed up: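 KF3CT co-culture (keratinocytes + fibroblasts), 24 h exposure → TGF-b1 ELISA → bidirectional fit, DMSO = baseline. Parallel SRB total-protein staining (0.1% SRB, 10% TCA fixation, 560 nm) for cytotoxicity.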

Read-out in test [2]: C-C motif chemokine 2 (Homo sapiens) (UniProt P13500)
The test is described as follows: BSK_KF3CT_MCP1: BioMAP Diversity Plus: KF3CT Assay for Monocyte Chemoattractant Protein 1 (MCP1/CCL2) Biomarker Activity (AID 2283073). The settings on record: primary human keratinocytes with fibroblasts; actives raise or lower the signal. Summed up:
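KF3CT skin co-culture (keratinocytes/foreskin fibroblasts), 24 h post-dose; MCP-1 by ELISA; gain/loss of signal fit bidirectionally vs DMSO baseline.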

Read-out in test [3]: Matrix Metallopeptidase 9 (MMP9), MMP9 (gene 4318)
The test is described as follows: BSK_KF3CT_MMP9: BioMAP Diversity Plus: KF3CT Assay for Matrix Metallopeptidase 9 (MMP9) Biomarker Activity (AID 2283074).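 For AC50: MMP9 protein level quantified by ELISA in the co-culture.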 The settings on record: primary human keratinocytes with fibroblasts; actives raise or lower the signal. Summed up: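 ELISA read-out of MMP-9 at 24 h post-dosing in a co-culture of human skin keratinocytes and foreskin fibroblasts. Gain or loss of signal was fitted in both directions against DMSO.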

Read-out in test [4]: CD40, CD40 (gene 958)
In words: BSK_LPS_CD40: BioMAP Diversity Plus: LPS Assay for CD40 Biomarker Activity (AID 2283076). The settings on record: primary human HUVEC with PBMC; actives raise or lower the signal. Summed up: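 ELISA readout of CD40 in HUVEC/PBMC co-culture (BSK_LPS system), 24 h post-dosing; bidirectional curve fit, DMSO baseline; parallel SRB total-protein staining for cytotoxicity.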

Read-out in test [5]: E-selectin (Homo sapiens) (UniProt P16581)
The test is described as follows: BSK_LPS_Eselectin: BioMAP Diversity Plus: LPS Assay for Eselectin Biomarker Activity (AID 2283077). Conditions: primary human HUVEC with PBMC; actives raise or lower the signal. Summed up: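 ELISA readout of E-selectin, 24 h post-dose, HUVEC + PBMC co-culture (LPS system). Gain or loss of signal vs DMSO baseline, bidirectional fit.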

Read-out in test [6]: Interleukin-8 (IL8), CXCL8 (gene 3576)
The test is described as follows: BSK_LPS_IL8: BioMAP Diversity Plus: LPS Assay for Interleukin-8 (IL8) Biomarker Activity (AID 2283078). Conditions: primary human HUVEC with PBMC; actives raise or lower the signal. Summed up: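 HUVEC + PBMC co-culture, LPS-activated; test chemicals dosed, IL-8 read by ELISA at 24 h. Bidirectional curve fit vs DMSO baseline (gain or loss of signal).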

Test [7] is described as follows: BSK_LPS_SRB: Viability Assessment in the BioMAP Diversity Plus: LPS Assay (AID 2283079).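 Note: total protein by sulforhodamine B absorbance as a cytotoxicity measure; measured one day after compound addition.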 Conditions: primary human HUVEC with PBMC. Summed up:
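HUVEC + PBMC co-culture, LPS-stimulated; compound 24 h. 10% TCA fix, 0.1% SRB stain, A560. Bidirectional fit vs DMSO.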

Read-out in test [8]: Interleukin-1 alpha (IL1a), IL1A (gene 3552)
The test is described as follows: BSK_LPS_IL1a: BioMAP Diversity Plus: LPS Assay for Interleukin-1 alpha (IL1a) Biomarker Activity (AID 2283080). Conditions: primary human HUVEC with PBMC; actives raise or lower the signal. Summed up: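 HUVEC/PBMC co-culture, LPS system; 24 h after dosing; IL-1a by ELISA; gain or loss of signal fitted bidirectionally vs DMSO baseline.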

Test [9] can be described thus: BSK_LPS_PGE2: BioMAP Diversity Plus: LPS Assay for Prostaglandin E2 (PGE2) Biomarker Activity (AID 2283082).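 For AC50: secreted prostaglandin E2 measured by ELISA in LPS-stimulated co-culture.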 Conditions: primary human HUVEC with PBMC; actives raise or lower the signal. Summed up:
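Compounds were added to the LPS co-culture of endothelium and PBMC, and PGE2 was measured by ELISA after 24 h. Responses in either direction were fitted with DMSO as baseline.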

Read-out in test [10]: Macrophage colony-stimulating factor (MCSF), CSF1 (gene 1435)
In words: BSK_LPS_MCSF: BioMAP Diversity Plus: LPS Assay for Macrophage colony-stimulating factor (MCSF) Biomarker Activity (AID 2283083). The settings on record: primary human HUVEC with PBMC; actives raise or lower the signal. Summed up: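 HUVEC + PBMC co-culture (human primary), 24 h post-dose; M-CSF by ELISA; gain/loss of signal fitted bidirectionally vs DMSO baseline.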

Read-out in test [11]: Tissue Factor, F3 (gene 2152)
The test is described as follows: BSK_LPS_TissueFactor: BioMAP Diversity Plus: LPS Assay for Tissue Factor Biomarker Activity (AID 2283084). Conditions: primary human HUVEC with PBMC; actives raise or lower the signal. Summed up:
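HUVEC/PBMC co-culture, LPS-activated; CD142 ELISA read 24 h post-dose; bidirectional curve fit vs DMSO negative control.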

Read-out in test [12]: Tumor necrosis factor (Homo sapiens) (UniProt P01375)
In words: BSK_LPS_TNFa: BioMAP Diversity Plus: LPS Assay for Tumour Necrosis Factor alpha (TNFa) Biomarker Activity (AID 2283085). Conditions: primary human HUVEC with PBMC; actives raise or lower the signal. Summed up: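 Cells (umbilical vein endothelium plus peripheral blood mononuclear cells) were dosed with chemical, incubated 24 h, then TNFa was quantified by ELISA; values derive from bidirectional fitting with DMSO as baseline.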

Read-out in test [13]: Vascular cell adhesion molecule 1 (VCAM1), VCAM1 (gene 7412)
In words: BSK_LPS_VCAM1: BioMAP Diversity Plus: LPS Assay for Vascular cell adhesion molecule 1 (VCAM1) Biomarker Activity (AID 2283086). The settings on record: primary human HUVEC with PBMC; actives raise or lower the signal. Summed up:
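Cells are dosed in an LPS-stimulated endothelial/mononuclear co-culture and, after 24 h, VCAM-1 is quantified by ELISA. Activity in either direction is fitted relative to the DMSO negative control.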

Read-out in the next test: CD38, CD38 (gene 952)
The test is described as follows: BSK_SAg_CD38: BioMAP Diversity Plus: SAg Assay for CD38 Biomarker Activity (AID 2283087). The settings on record: primary human HUVEC with PBMC; actives raise or lower the signal. Summed up:
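CD38 quantified by ELISA (fluorescence) in a superantigen-activated endothelial cell–PBMC co-culture at 24 h post-dose. Activity fitted in both directions relative to DMSO; parallel SRB and Alamar Blue cytotoxicity read-outs.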

Read-out in test [14]: CD40, CD40 (gene 958)
In words: BSK_SAg_CD40: BioMAP Diversity Plus: SAg Assay for CD40 Biomarker Activity (AID 2283088). The settings on record: primary human HUVEC with PBMC; actives raise or lower the signal. Summed up:
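HUVEC/PBMC co-culture, 24 h post-dose; CD40 by ELISA, fluorescence intensity; bidirectional fit vs DMSO negative control.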

Read-out in a further test: CD69, CD69 (gene 969)
In words: BSK_SAg_CD69: BioMAP Diversity Plus: SAg Assay for CD69 Biomarker Activity (AID 2283089).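 For AC50: cell surface CD69 protein quantified by ELISA with fluorescence detection.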 Conditions: primary human HUVEC with PBMC; actives raise or lower the signal. Summed up:
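HUVEC co-cultured with PBMC were dosed with chemical, and CD69 was measured by ELISA with fluorescence read-out 24 h later. Bidirectional curve fitting used DMSO as negative control and activity baseline.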

Read-out in test [15]: Monocyte Chemoattractant Protein-1 (MCP1), CCL2 (gene 6347)
In words: BSK_SAg_MCP1: BioMAP Diversity Plus: SAg Assay for Monocyte Chemoattractant Protein-1 (MCP1) Biomarker Activity (AID 2283090). The settings on record: primary human HUVEC with PBMC; actives raise or lower the signal. Summed up:
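Values derive from bidirectional fitting of ELISA-measured MCP1 against DMSO controls. Readings were taken 24 h after dosing human vascular endothelial cells co-cultured with peripheral blood mononuclear cells under superantigen stimulation.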

Read-out in test [16]: E-selectin (Homo sapiens) (UniProt P16581)
In words: BSK_SAg_Eselectin: BioMAP Diversity Plus: SAg Assay for Eselectin Biomarker Activity (AID 2283091). The settings on record: primary human HUVEC with PBMC; actives raise or lower the signal. Summed up:
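E-selectin ELISA readout at 24 h post-dosing in human umbilical vein endothelial cell/PBMC co-culture; gain or loss of signal fitted relative to DMSO baseline.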

Read-out in test [17]: Monocyte Chemoattractant Protein-1 (MCP1), CCL2 (gene 6347)
The test is described as follows: BSK_LPS_MCP1: BioMAP Diversity Plus: LPS Assay for Monocyte Chemoattractant Protein-1 (MCP1) Biomarker Activity (AID 2283081). Conditions: primary human HUVEC with PBMC; actives raise or lower the signal. Summed up: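 ELISA read-out of MCP-1 after 24 h chemical dosing of a human umbilical vein endothelial cell/peripheral blood mononuclear cell co-culture stimulated with LPS. Gain or loss of signal fitted relative to DMSO controls.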

The structures appear in SMILES notation. The source made the active and inactive calls. Rule for the calls: active = hit-call score of the fitted dose curve at least 0.9, where 1 is the maximum; inactive = score below 0.9.

Chain of E-selectin (Homo sapiens) (P16581 whole entry, looked up): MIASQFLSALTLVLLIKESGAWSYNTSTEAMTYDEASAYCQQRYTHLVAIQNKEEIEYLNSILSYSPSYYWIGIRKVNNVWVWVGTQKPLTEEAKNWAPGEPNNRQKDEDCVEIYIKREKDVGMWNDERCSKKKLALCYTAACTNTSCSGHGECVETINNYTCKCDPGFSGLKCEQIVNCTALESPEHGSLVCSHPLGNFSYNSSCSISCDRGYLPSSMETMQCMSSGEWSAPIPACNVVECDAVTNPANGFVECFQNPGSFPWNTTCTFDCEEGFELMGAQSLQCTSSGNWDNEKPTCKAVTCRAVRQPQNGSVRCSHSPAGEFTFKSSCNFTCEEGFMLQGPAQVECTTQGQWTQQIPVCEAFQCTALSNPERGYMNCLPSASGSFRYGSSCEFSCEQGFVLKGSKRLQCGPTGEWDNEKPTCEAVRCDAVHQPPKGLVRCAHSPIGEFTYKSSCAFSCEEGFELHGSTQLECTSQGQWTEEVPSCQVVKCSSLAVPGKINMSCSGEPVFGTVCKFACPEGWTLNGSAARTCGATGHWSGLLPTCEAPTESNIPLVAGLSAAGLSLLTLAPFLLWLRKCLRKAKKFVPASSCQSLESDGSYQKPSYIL
Chain of Tumor necrosis factor (Homo sapiens) (P01375 whole entry, looked up): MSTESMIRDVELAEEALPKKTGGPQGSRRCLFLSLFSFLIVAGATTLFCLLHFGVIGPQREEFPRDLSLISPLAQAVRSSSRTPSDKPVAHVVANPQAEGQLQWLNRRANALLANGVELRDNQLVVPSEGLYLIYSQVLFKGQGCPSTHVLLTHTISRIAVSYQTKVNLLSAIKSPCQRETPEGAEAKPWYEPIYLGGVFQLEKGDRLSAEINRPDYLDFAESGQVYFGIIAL

Regarding `CCCCCC(=O)O`, the outcome in test [1] was “inactive”; in [2], “inactive”; in [3] it was “inactive”; with CD40, CD40 (gene 958) [4], “inactive”; in test [5], “inactive”; in test [6] it was “inactive”. The outcome in test [7], in test [8], in [9], in test [10], in test [11] and in [12] was inactive. The outcome was “inactive” in [13]; “inactive” in the test with CD38, CD38 (gene 952); “inactive” with CD40, CD40 (gene 958) [14]; “inactive” with CD69, CD69 (gene 969); “inactive” in test [15]; “inactive” in [16].

As to `CC1(C)NC(=O)NC1=O`, the outcome is “inactive” in test [1]; “inactive” in test [2]; “inactive” in [3]; “inactive” in the test with CD40, CD40 (gene 958) [4]; “inactive” in test [5]; “inactive” in [6]. Also, the result in test [7], in test [8], in test [17], in test [9], in test [10] and in test [11] was inactive. Also, the outcome was “inactive” in test [13]; “inactive” with CD38, CD38 (gene 952); “inactive” with CD40, CD40 (gene 958) [14]; “inactive” with CD69, CD69 (gene 969); “inactive” in test [16].

Regarding `CCc1c(C(=O)NN2CCCCC2)nn(-c2ccc(Cl)cc2Cl)c1-c1ccc(Br)cc1`, the AC50 in test [1] is 6.72 µM (active); in test [2] it was 13 µM (active); in test [3], 4.31 µM (active); with CD40, CD40 (gene 958) [4] it was 12.3 µM (active); in [5] it was 7.44 µM (active); in [6] it was 5.2 µM (active). Moreover, the half-maximal activity concentration (AC50) is 9.94 µM (active) in test [7]; 10.4 µM (active) in test [8]; 15.3 µM (active) in [9]; 20 µM (active) in test [10]; 6.19 µM (active) in [13]; 11.5 µM (active) with CD38, CD38 (gene 952). Moreover, the AC50 with CD40, CD40 (gene 958) [14] is 12.2 µM (active); with CD69, CD69 (gene 969), 10.3 µM (active); in [15], 8.24 µM (active); in [16] it was 12.3 µM (active). The result in [11] was inactive.

As for `Cc1nc(C)nc(N2C[C@@H](C)N(c3ccnc([C@@H](C)O)n3)[C@@H](C)C2)n1`, the outcome in test [1] is “inactive”; in test [2], “inactive”; in test [3], “inactive”; with CD40, CD40 (gene 958) [4], “inactive”; in [5] it was “inactive”; in test [6], “inactive”. Moreover, the outcome in test [7], in test [8], in [17], in test [9], in test [11] and in test [13] was inactive. Further, the outcome was “inactive” in the test with CD38, CD38 (gene 952); “inactive” with CD40, CD40 (gene 958) [14]; “inactive” with CD69, CD69 (gene 969); “inactive” in test [16].
